{
  "source": "PubChem BioAssay (NCATS)",
  "note": "Results filed as inconclusive are left out. The source made the active and inactive calls. Calls come from the whole dose curve; as a rule, active = well fitted cell-killing curve with a large enough effect; inconclusive = small, poorly fitted or top-dose-only effect, or effect the other way; inactive = flat fitted curve, though single readings scatter. % is set by controls: 0 for no effect and ±100 for the full control effect.",
  "data": [
    {"test": "Cell Viability - HUV-EC-C (AID 542); note: nearly all actives have a fitted effect of over 35% in size", "settings": "HUV-EC-C endothelial cell viability, qHTS; series mostly up to 92.2 µM; activity change, negative = cytotoxicity: at the top concentration", "source_text": "NIH Chemical Genomics Center [NCGC]\nNIH Molecular Libraries Screening Centers Network [MLSCN]\nNational Institutes of Environmental Health Sciences [NIEHS]\nNational Toxicology Program [NTP]\nWe have developed a 1536-well cell-based assay for quantitative high throughput screening (qHTS) against a number of cell lines to determine in vitro cytotoxicity of small molecules. This particular assay uses the HUV-EC-C cell line which is derived from normal human vascular endothelial cells.\nNCGC Assay Protocol Summary:\nThe CellTiter-Glo luminescent cell viability assay (Promega) is a homogeneous method to measure the number of viable cells in culture. The end point readout of this assay is based on quantitation of intracellular ATP, an indicator of metabolic activity, using the luciferase reaction. Luciferase catalyzes the oxidation of beetle Luciferin to oxyluciferin and light in the presence of ATP. The luminescent signal is proportional to amount of ATP present.\nUsing the CellTiter-Glo luminescent cell viability assay, the amount of cellular ATP was measured in the HUV-EC-C cell line with complete culture medium following compound treatment for 40 hours. The assay was performed in opaque white Kalypsys 1536-well plates. In the screen, tamoxifen and doxorubicin were used as positive controls. Library compounds were measured for their ability to cause acute toxicity in the cell line, as reflected by a decrease in intracellular ATP levels, in a concentration-dependent manner. […] AC50 values were determined from concentration-response data modeled with the standard Hill equation.\nqHTS protocol for CellTiter Glo HUV-EC-C cellular assay\n[Step] [Parameter] [Value] [Description]\n1. Reagent; 5 uL; 1000 HUV-EC-C cells/well\n2. Time; 5 hr; 37 °C incubation\n4. Controls; 23 nL; Tamoxifen 0.34 uM to 100 uM & Doxorubicin 0.02 nM to 100 uM\n5. Time; 40 hr; 37 °C incubation\n6. Reagent; 5 uL; CellTiter Glo reagent\n7. Time; 20 min; Room Temperature\n8. Detection; Luminescence; Viewlux plate reader\nKeywords: cell viability, cytotoxicity, HUV-EC-C cell line, luminescence, NTPHTS, NTPHTS_NCGC, NIEHS, EPA, DSSTox, MLSMR, MLSCN, NIH Roadmap, qHTS, NCGC", "values": [
      {"compound": "CCCCC/C=C/C=C/C=O", "activity change, negative = cytotoxicity": "2.94% (inactive)"},
      {"compound": "CCCOCC(C)OCC(C)O", "note": "(stereo not given)", "activity change, negative = cytotoxicity": "-1.81% (inactive)"},
      {"compound": "Cc1c(N)cccc1[N+](=O)[O-]", "activity change, negative = cytotoxicity": "-11.2% (inactive)"},
      {"compound": "CN(C)CCCNCCCN", "activity change, negative = cytotoxicity": "5.39% (inactive)"},
      {"compound": "Nc1ccc(F)cc1F", "activity change, negative = cytotoxicity": "-16.7% (inactive)"},
      {"compound": "CCOC(=O)OCC", "activity change, negative = cytotoxicity": "6.54% (inactive)"},
      {"compound": "Cc1ccco1", "activity change, negative = cytotoxicity": "-5.12% (inactive)"},
      {"compound": "Cc1ccccc1Br", "activity change, negative = cytotoxicity": "-3.37% (inactive)"},
      {"compound": "C=CCCC", "activity change, negative = cytotoxicity": "-2.69% (inactive)"},
      {"compound": "CCCC(C)CO", "note": "(stereo not given)", "activity change, negative = cytotoxicity": "-5.07% (inactive)"},
      {"compound": "O=[N+]([O-])c1ccc(NCCO)c(OCCO)c1", "activity change, negative = cytotoxicity": "-2.64% (inactive)"},
      {"compound": "Cc1ccc2cccnc2c1", "activity change, negative = cytotoxicity": "-11.3% (inactive)"},
      {"compound": "CC(=O)Nc1ccc(N)cc1", "activity change, negative = cytotoxicity": "10.1% (inactive)"},
      {"compound": "C1CCC2OC2C1", "note": "(stereo not given)", "activity change, negative = cytotoxicity": "4.62% (inactive)"},
      {"compound": "CCCCC(=O)N(C)C", "activity change, negative = cytotoxicity": "10.2% (inactive)"},
      {"compound": "CCCCCCCCC/C=C/CC1CC(=O)OC1=O", "note": "(stereo not given)", "activity change, negative = cytotoxicity": "13.6% (inactive)"},
      {"compound": "CC(=O)Nc1ccccc1C", "activity change, negative = cytotoxicity": "1.75% (inactive)"},
      {"compound": "Fc1ccccc1", "activity change, negative = cytotoxicity": "2.21% (inactive)"},
      {"compound": "Oc1cccc(Nc2ccccc2)c1", "activity change, negative = cytotoxicity": "-13% (inactive)"},
      {"compound": "O=C1CCCCC1", "activity change, negative = cytotoxicity": "13.3% (inactive)"},
      {"compound": "O=C(O)c1ccc(CO)o1", "activity change, negative = cytotoxicity": "-5.49% (inactive)"},
      {"compound": "CC(=O)CC(C)C", "activity change, negative = cytotoxicity": "-9.88% (inactive)"},
      {"compound": "C=CCn1c(=O)n(CC=C)c(=O)n(CC=C)c1=O", "activity change, negative = cytotoxicity": "-2.25% (inactive)"},
      {"compound": "C=CCCCCCCC=C", "activity change, negative = cytotoxicity": "-14.8% (inactive)"},
      {"compound": "O=[N+]([O-])c1cccc(C(F)(F)F)c1", "activity change, negative = cytotoxicity": "4.8% (inactive)"},
      {"compound": "CC(C)N=C=NC(C)C", "activity change, negative = cytotoxicity": "-4.24% (inactive)"},
      {"compound": "CNC(=O)c1ccccc1", "activity change, negative = cytotoxicity": "-6.88% (inactive)"},
      {"compound": "Cc1cc(C2(c3cc(C)c(O)cc3C)OS(=O)(=O)c3ccccc32)c(C)cc1O", "activity change, negative = cytotoxicity": "-5.41% (inactive)"},
      {"compound": "CC(C)Cc1nccs1", "activity change, negative = cytotoxicity": "0.649% (inactive)"},
      {"compound": "Nc1ccccc1S(=O)(=O)O", "activity change, negative = cytotoxicity": "-3.06% (inactive)"},
      {"compound": "Nc1cccc(S(=O)(=O)O)c1", "activity change, negative = cytotoxicity": "3.85% (inactive)"},
      {"compound": "O=C(O)c1ccccc1[N+](=O)[O-]", "activity change, negative = cytotoxicity": "7.11% (inactive)"},
      {"compound": "Nc1nc(-c2ccccc2)cs1", "activity change, negative = cytotoxicity": "-14.9% (inactive)"},
      {"compound": "CCOC(C)(C)C", "activity change, negative = cytotoxicity": "0.494% (inactive)"},
      {"compound": "CC(CCl)OC(C)CCl", "note": "(stereo not given)", "activity change, negative = cytotoxicity": "-2.98% (inactive)"},
      {"compound": "Nc1cccc(N)c1", "activity change, negative = cytotoxicity": "-6.31% (inactive)"},
      {"compound": "Cc1ccccc1C=O", "activity change, negative = cytotoxicity": "2.81% (inactive)"},
      {"compound": "CC(=O)OCCC(C)C", "activity change, negative = cytotoxicity": "-5.09% (inactive)"},
      {"compound": "C/C=C(/C)C#N", "activity change, negative = cytotoxicity": "5.68% (inactive)"},
      {"compound": "CC(=O)c1ccc([N+](=O)[O-])cc1", "activity change, negative = cytotoxicity": "-3.43% (inactive)"}
    ]}
  ]
}
